In one assay the target is T1, GST-ANAC092(1-176) (Arabidopsis thaliana, UniProt Q9FKA0 1-176).
T1 sequence: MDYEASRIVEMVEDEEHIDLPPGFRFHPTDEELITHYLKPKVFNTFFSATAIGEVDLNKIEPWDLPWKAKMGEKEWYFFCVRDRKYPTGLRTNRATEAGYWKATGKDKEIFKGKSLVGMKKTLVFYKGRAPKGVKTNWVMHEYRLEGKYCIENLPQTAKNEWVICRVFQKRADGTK
Put plainly: universal protein binding microarray (PBM); transcription factors of Arabidopsis thaliana; high values mean tight binding. The following applies: protein: recombinant; tags: GST; chain copies: 2; dsDNA, one strand shown. The essentials:
(§1)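 For zinc-finger proteins, zinc acetate was added while GST-tagged NAC-domain, full-length or DNA-binding-domain proteins were induced in cells. Purification used glutathione–Sepharose 4B, and quantification used A280 or anti-GST western blot. Custom all-10-mer Agilent 4 × 180K arrays, made double-stranded by primer extension, each received a protein at 200 to 500 nM final in duplicate. Scoring covered gapped and ungapped 8-mers, with binding given as the normalised enrichment score (E-score).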
Sequence of GST-WRKY1(266-371) (Q9SI37 266-371): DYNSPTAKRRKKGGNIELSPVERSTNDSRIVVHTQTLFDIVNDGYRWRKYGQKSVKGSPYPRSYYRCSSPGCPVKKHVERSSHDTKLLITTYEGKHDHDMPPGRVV
As for AGGGTAAC, the binding signal worked out at 0.059 E-score.
The same measure, in the same setting: for AGGTAACC the value was 0.148 E-score.
For GGGAAACC, the binding signal was 0.144 E-score.
Same read-out and setting: for GGAGGAAA the value was 0.124 E-score; for CCTTTCCC, 0.088 E-score; for GAGGGAAA, 0.11 E-score.
In the case of AGGTTACC, the binding signal is 0.0662 E-score.

For another assay, the target named is GST-NTL6(1-168) (Arabidopsis thaliana, UniProt Q9SCK6 1-168). Described as above. The conditions noted are these: protein: recombinant; tags: GST; chain copies: 2; dsDNA, one strand shown. In outline: as §1
Sequence of GST-NTL6(1-168) (Q9SCK6 1-168): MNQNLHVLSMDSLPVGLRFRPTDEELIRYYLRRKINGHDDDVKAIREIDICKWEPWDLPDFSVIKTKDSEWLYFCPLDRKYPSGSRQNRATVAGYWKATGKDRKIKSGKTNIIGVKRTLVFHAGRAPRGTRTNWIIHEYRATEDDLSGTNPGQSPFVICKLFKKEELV
In the case of AGGGTAAC, the binding signal was determined as 0.0788 E-score.
Consider AGGTAACC, for which the binding signal came out at 0.105 E-score.
The same measure, in the same setting: for GGAGGAAA the value was 0.146 E-score.
Regarding CCTTTCCC, the binding signal worked out at 0.11 E-score.
Regarding GAGGGAAA, the binding signal is 0.11 E-score.
Same read-out and setting: for AGGTTTCC the value was 0.052 E-score.
Still for that read-out and setting: for ATTCCCCC the value was 0.146 E-score.

Another assay concerns the target T2, GST-ANAC019 NAC domain (Arabidopsis thaliana, UniProt Q9C932 14-162).
T2 sequence: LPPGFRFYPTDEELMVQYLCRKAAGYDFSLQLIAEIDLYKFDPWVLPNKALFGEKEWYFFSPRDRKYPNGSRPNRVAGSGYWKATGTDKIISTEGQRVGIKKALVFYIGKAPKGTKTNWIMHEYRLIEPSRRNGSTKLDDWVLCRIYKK
The description is as above. The following applies: protein: recombinant; tags: GST; chain copies: 2; dsDNA, one strand shown. The essentials: as §1
As to CCTTTCCC, the binding signal was determined as 0.0681 E-score.
Still for that read-out and setting: for GAGGGAAA the value was 0.154 E-score.
AGGTTACC: the binding signal was 0.0729 E-score.
Turning to AGGTTTCC, the binding signal was determined as 0.0846 E-score.

The target in another assay is T3, GST-ANAC092(1-285) full length (Arabidopsis thaliana, UniProt Q9FKA0 1-285).
T3 sequence: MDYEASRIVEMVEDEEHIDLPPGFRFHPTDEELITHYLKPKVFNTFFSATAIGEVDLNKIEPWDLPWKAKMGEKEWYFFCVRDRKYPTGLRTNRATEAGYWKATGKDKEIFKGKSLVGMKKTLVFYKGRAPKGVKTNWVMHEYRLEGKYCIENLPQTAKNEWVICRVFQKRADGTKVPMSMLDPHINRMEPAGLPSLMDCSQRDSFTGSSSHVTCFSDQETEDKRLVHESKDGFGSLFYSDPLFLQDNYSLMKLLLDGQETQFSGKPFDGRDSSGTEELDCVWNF
The description is as above. The following applies: protein: recombinant; tags: GST; chain copies: 2; dsDNA, one strand shown. The essentials:
as §1
With CTGGGTCA, the binding signal was 0.0748 E-score.
Consider AGGGTAAC, for which the binding signal was 0.0751 E-score.
Same read-out and setting: for AGGTAACC the value was 0.137 E-score; for ATTGACCG, 0.0505 E-score.
The same measure, in the same setting: for ACGGTCAA the value was 0.0716 E-score; for GTCGTTGA, 0.0529 E-score.
In the case of GGTCAATA, the binding signal was found to be 0.0505 E-score.
As for TGAGTCAA, the binding signal worked out at 0.0797 E-score.
The same measure, in the same setting: for AGGTTACC the value was 0.182 E-score; for GTCAAGAC, 0.0871 E-score.

A further assay concerns the target T4, GST-NAP(1-166) (Arabidopsis thaliana, UniProt O49255 1-166).
T4 sequence: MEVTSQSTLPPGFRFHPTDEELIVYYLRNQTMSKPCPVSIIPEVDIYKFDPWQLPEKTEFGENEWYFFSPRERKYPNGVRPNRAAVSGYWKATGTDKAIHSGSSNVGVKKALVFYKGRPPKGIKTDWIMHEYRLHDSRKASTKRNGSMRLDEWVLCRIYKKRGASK
The assay is described as above. The following applies: protein: recombinant; tags: GST; chain copies: 2; dsDNA, one strand shown. In outline:
as §1
Consider ACATTGAC, for which the binding signal was found to be 0.0505 E-score.
On the same count and under the same terms, for GGTCTTCA the value was 0.0664 E-score; for GGGTTGAC, 0.0845 E-score; for AAGTCGTC, 0.156 E-score.
On the same count and under the same terms, for AGTCGTCG the value was 0.119 E-score; for CAATTGAC, 0.054 E-score; for ACGACCAA, 0.103 E-score.
In the case of ATGGGTCA, the binding signal came to 0.0537 E-score.
Regarding GTCGTCAA, the binding signal came to 0.0529 E-score.
The same measure, in the same setting: for GGTCAATA the value was 0.0842 E-score.
For the sequence GAGGGAAA, the binding signal turned out to be 0.0766 E-score.
Same read-out and setting: for CGGTCAAC the value was 0.118 E-score.
The same measure, in the same setting: for GACCGTCA the value was 0.0503 E-score; for TACGGTCA, 0.0976 E-score.

Another assay has as its target T5, GST-NST2(1-184) (Arabidopsis thaliana, UniProt Q9M274 1-184).
T5 sequence: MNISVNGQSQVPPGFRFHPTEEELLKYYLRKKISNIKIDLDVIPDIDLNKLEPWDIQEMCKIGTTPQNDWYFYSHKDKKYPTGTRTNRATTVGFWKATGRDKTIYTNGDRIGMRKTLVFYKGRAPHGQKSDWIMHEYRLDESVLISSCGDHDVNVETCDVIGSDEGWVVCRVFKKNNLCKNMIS
The assay is described as above. The conditions noted are these: protein: recombinant; tags: GST; chain copies: 2; dsDNA, one strand shown. The essentials:
as §1
As to GGTCAACA, the binding signal is 0.0705 E-score.
Same read-out and setting: for GTCGTTGA the value was 0.0569 E-score.
On the same count and under the same terms, for CGGTCAAA the value was 0.0603 E-score; for AGGTTTCC, 0.0833 E-score.

In a further assay the target is T6, GST-NTL8 NAC domain (Arabidopsis thaliana, UniProt Q9XIN7 14-156).
T6 sequence: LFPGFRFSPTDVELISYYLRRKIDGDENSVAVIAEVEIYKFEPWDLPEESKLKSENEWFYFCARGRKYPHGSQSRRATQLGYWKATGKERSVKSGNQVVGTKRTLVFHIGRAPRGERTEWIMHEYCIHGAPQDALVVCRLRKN
The assay is described as above. The following applies: protein: recombinant; tags: GST; chain copies: 2; dsDNA, one strand shown. The essentials: as §1
Turning to AGGGTCAA, the binding signal came to 0.0535 E-score.
In the case of AGGTCAAC, the binding signal is 0.0726 E-score.
Same read-out and setting: for AGGGTAAC the value was 0.416 E-score; for AGGTAACC, 0.442 E-score.
The same measure, in the same setting: for CGGGGTCA the value was 0.107 E-score; for CTCGGTCA, 0.0649 E-score; for GGGAAACC, 0.443 E-score.
The same measure, in the same setting: for CCTCTGAC the value was 0.12 E-score.
As for GGGGGGAA, the binding signal worked out at 0.453 E-score.
Still for that read-out and setting: for GGAGGAAA the value was 0.459 E-score.
For the sequence AGTCAAGC, the binding signal was 0.0828 E-score.
For the sequence CGAGGTCA, the binding signal worked out at 0.0549 E-score.
Same read-out and setting: for CGGTCAAA the value was 0.0552 E-score; for CCTTTCCC, 0.421 E-score; for GAGGGAAA, 0.472 E-score.
Regarding AGGTTACC, the binding signal was found to be 0.437 E-score.
AGGTTTCC: the binding signal was found to be 0.457 E-score.
Same read-out and setting: for ACGGTCAG the value was 0.0654 E-score.
On the same count and under the same terms, for ATTCCCCC the value was 0.402 E-score.

The next assay has as its target GST-WRKY1(266-371) (Arabidopsis thaliana, UniProt Q9SI37 266-371). Described as above. The conditions noted are these: protein: recombinant; tags: GST; dsDNA, one strand shown. The essentials:
as §1
As to ACATTGAC, the binding signal turned out to be 0.465 E-score.
The same measure, in the same setting: for AGGGTCAA the value was 0.483 E-score; for GGTCTTCA, 0.431 E-score.
Consider AGGTCAAC, for which the binding signal was found to be 0.492 E-score.
Same read-out and setting: for CTGGGTCA the value was 0.439 E-score; for GGGTTGAC, 0.477 E-score.
The same measure, in the same setting: for CGGGGTCA the value was 0.412 E-score.
For the sequence GGTCAACA, the binding signal was found to be 0.493 E-score.
Still for that read-out and setting: for CTCGGTCA the value was 0.451 E-score; for AAGTCGTC, 0.419 E-score; for CCTCTGAC, 0.408 E-score.
On to ATTGACCG, for which the binding signal came out at 0.487 E-score.
Same read-out and setting: for AGTCGTCG the value was 0.432 E-score; for AGTCAAGC, 0.459 E-score.
On the same count and under the same terms, for ACGGTCAA the value was 0.49 E-score.
The same measure, in the same setting: for CAATTGAC the value was 0.435 E-score.
As for GTCGTTGA, the binding signal was determined as 0.43 E-score.
In the case of CGAGGTCA, the binding signal turned out to be 0.425 E-score.
On the same count and under the same terms, for ACGACCAA the value was 0.416 E-score; for ATGGGTCA, 0.422 E-score; for GTCGTCAA, 0.424 E-score.
Same read-out and setting: for GGTCAATA the value was 0.482 E-score; for CGGTCAAA, 0.49 E-score.
In the case of TGAGTCAA, the binding signal came to 0.48 E-score.
On the same count and under the same terms, for GTCAAGAC the value was 0.446 E-score.
Consider CGGTCAAC, for which the binding signal was found to be 0.495 E-score.
On to GACCGTCA, for which the binding signal stood at 0.407 E-score.
As to TACGGTCA, the binding signal was 0.442 E-score.
In the case of ACGGTCAG, the binding signal came to 0.432 E-score.

The values are drawn from paper PMC4081100, “A DNA-binding-site landscape and regulatory network analysis for NAC transcription factors in Arabidopsis thaliana”.
